PubChem BioAssay AID602144 (Vanderbilt Specialized Chemistry Center, 2011)
Values without a mark were called inactive. Active and inactive are the calls of the source. Rule as the data show it: active = remaining activity below about 50%; inactive = the rest.

target: Phospholipase D1 (Homo sapiens) (UniProt Q13393); assay: cellular phospholipase D1 activity inhibition – Calu-1 cells, single concentration (AID 602144); settings: cellular PLD1 activity, hits give low values;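 also: tested at 200 nM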
Sequence (Q13393 whole entry, looked up): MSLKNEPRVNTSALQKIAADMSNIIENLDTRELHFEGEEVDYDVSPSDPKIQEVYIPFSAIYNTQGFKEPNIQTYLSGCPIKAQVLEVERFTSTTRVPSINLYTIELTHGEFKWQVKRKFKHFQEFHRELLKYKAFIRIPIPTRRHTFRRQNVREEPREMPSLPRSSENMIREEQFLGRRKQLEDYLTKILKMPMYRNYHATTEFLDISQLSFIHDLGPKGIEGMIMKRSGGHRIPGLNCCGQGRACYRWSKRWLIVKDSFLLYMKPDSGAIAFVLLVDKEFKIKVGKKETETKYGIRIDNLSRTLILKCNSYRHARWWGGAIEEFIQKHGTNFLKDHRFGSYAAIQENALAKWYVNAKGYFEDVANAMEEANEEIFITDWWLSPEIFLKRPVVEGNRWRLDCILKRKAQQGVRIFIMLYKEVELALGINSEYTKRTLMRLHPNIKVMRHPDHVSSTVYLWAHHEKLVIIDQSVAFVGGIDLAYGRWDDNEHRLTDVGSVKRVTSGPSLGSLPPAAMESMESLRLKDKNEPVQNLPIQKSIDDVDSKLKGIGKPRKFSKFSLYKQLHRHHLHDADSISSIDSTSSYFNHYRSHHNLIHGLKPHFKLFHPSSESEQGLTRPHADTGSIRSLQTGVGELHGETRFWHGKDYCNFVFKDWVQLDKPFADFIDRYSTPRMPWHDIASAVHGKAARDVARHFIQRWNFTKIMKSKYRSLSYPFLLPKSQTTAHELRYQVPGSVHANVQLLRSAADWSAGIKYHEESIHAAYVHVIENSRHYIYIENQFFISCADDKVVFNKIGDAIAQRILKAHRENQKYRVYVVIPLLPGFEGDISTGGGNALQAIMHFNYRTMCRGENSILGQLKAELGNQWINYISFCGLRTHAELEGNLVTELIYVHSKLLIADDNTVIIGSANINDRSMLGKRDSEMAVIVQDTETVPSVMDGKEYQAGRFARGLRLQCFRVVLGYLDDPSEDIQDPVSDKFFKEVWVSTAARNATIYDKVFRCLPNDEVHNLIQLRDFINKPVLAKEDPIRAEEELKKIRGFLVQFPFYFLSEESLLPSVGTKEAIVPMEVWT
Sequence (Q13393 whole entry, looked up): as above

Q: How did the remaining activity turn out when `O=C(NCCN1CCC2(CC1)C(=O)NCN2c1cccc(F)c1)c1ccc(-c2ccccc2)cc1` was run?
A: 93%

Q: With `O=C(NCCCN1CCC2(CC1)C(=O)NCN2c1ccccc1)c1ccc2ccccc2c1` as the compound, how does the remaining activity read?
A: 81%

Q: Which remaining activity does the source give for `O=C(c1ccc2ccccc2c1)N1CC(N2CCC(n3c(=O)[nH]c4ccccc43)CC2)C1` here?
A: 108%

Q: How did the remaining activity turn out when `O=C(NCCN1CCC2(CC1)C(=O)NCN2c1ccc(F)c(F)c1)c1ccc(Cl)cc1` was run?
A: 94.9%

Q: `O=C(Cc1ccccc1Br)NCCN1CCC2(CC1)C(=O)NCN2c1cccc(F)c1` was tested. Which remaining activity did it give?
A: 100%

Q: How did the remaining activity turn out when `O=C(NCCN1CCC2(CC1)C(=O)NCN2c1cccc(F)c1)C(c1ccccc1)c1ccccc1` was run?
A: 94.7%

Q: Which remaining activity does the source give for `O=C(NCCN1CCC2(CC1)C(=O)NCN2c1cccc(F)c1)c1ccc2c(c1)C(=O)OC2=O` here?
A: 102%

Q: `C[C@H](CN1CCC2(CC1)C(=O)NCN2c1ccccc1)NC(=O)c1cc2cc(F)ccc2[nH]1` was tested. Which remaining activity did it give?
A: 2.46% (active)

Q: How did the remaining activity turn out when `C[C@@H](CN1CCC2(CC1)C(=O)NCN2c1ccc(F)c(F)c1)NC(=O)c1cc2ccccc2[nH]1` was run?
A: 0% (active)

Q: Which remaining activity does the source give for `O=C(c1cnc2ccccc2c1)N1CC(N2CCC3(CC2)C(=O)NCN3c2ccccc2)C1` here?
A: 106%

Q: Which remaining activity does the source give for `O=C(CN1CCC2(CC1)C(=O)NCN2c1ccccc1)c1ccccc1` here?
A: 102%

Q: With `O=C(NCCN1CCC2(CC1)C(=O)NCN2c1ccccc1)c1ccc2cc(F)ccc2c1` as the compound, how does the remaining activity read?
A: 73.9%

Q: With `O=C(NCCN1CCC2(CC1)C(=O)NCN2c1ccccc1)c1ncccc1F` as the compound, how does the remaining activity read?
A: 110%
